Activity calls are given as the source filed them. A call without a number means that no potency is given here. Calls follow the shape of the dose curve; as a rule, active = well fitted activation curve with a large enough effect; inconclusive = small, poorly fitted or top-dose-only effect; inactive = no such curve, though single readings can be large or run the other way.
Potency is read from the fitted curve at half-maximal effect.

The test is described as follows: Confirmatory qHTS for Identification of Small Molecule Activators of Huntingtin-Antisense Promoter Activity. The note with it: HEK293 HTT-AS promoter firefly luciferase reporter, 24 h; series mostly up to 57.5 µM. The gist of the method: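 Plated reporter HEK293 cells (24 h) received library compounds at up to 57.5 uM final or 50 uM PTC124, incubated 24 h at 37C; firefly luciferase luminescence was then recorded with Dual-Glo reagent.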
On to `CCCc1cc(N2CCN(c3ccc(OC)cc3)CC2)n2cnnc2n1`, for which the Potency entry was “inactive”.
Next, `CN(C)S(=O)(=O)c1ccc(C(=O)NCCSc2c(-c3ccc(Cl)cc3)[nH]c3ccccc23)cc1`: “inactive”; `COc1ccc(CNC(=O)c2ccc3c(c2)CCN3S(=O)(=O)c2ccc(C)cc2)cc1`: “inactive”; `Cc1c(C(=O)Nc2ccc(F)cc2)oc2ccc(S(=O)(=O)N3CCCCCC3)cc12`: “inactive”.
The result for `Cc1ccc(-c2[nH]c3ccccc3c2SCCNC(=O)c2ccc(S(=O)(=O)N(C)C)cc2)cc1` reads “inactive”.
Next, `N#Cc1ccccc1S(=O)(=O)N1CCC(Oc2ccc(-n3cnnn3)cc2)CC1`: “inactive”; `CCOc1ccccc1C(=O)Nc1ccc(-n2nncc2-c2ccccc2)cc1`: “inactive”.
Regarding `O=C(Nc1cccc(C(F)(F)F)c1)C1CCCN1S(=O)(=O)c1cccc2nsnc12` (centres undefined), the Potency result was “inactive”.
For the compound `CCOc1ccc(S(=O)(=O)NCCc2csc(-c3ccc(Cl)cc3)n2)cc1`, the Potency result was “inactive”.
In the case of `CC(C)(C)OC(=O)N1CCC(c2c(C(=O)N3CCC(c4ccccc4)C3)cnn2-c2ccc(Cl)cc2)CC1` (centres undefined), the Potency entry is “inactive”.
As to `Cc1ccc(C(C)C)c(OCCn2cc(C(=O)c3ccco3)c3ccccc32)c1`, the Potency entry is “inactive”.
The result for `COc1ccccc1C(=O)Nc1nnc(SCc2cc(=O)c3ccccc3[nH]2)s1` reads “inactive”; that for `COc1ccc2sc(N(Cc3cccnc3)C(=O)c3ccco3)nc2c1`, “inactive”; that for `CCc1ccc(NC(=O)c2ccc(F)c(S(=O)(=O)NCc3ccc(Cl)c(Cl)c3)c2)cc1`, “inactive”.
Next, `COc1ccc(C2=C(C)C(=O)N(Cc3ccc(C(=O)Nc4cccc(F)c4)cc3)S2(=O)=O)cc1`: “inactive”; `Cc1cc(C)cc(NC(=O)C2CCCN2S(=O)(=O)c2ccc3c(c2)CCCC(=O)N3)c1` (centres undefined): “inactive”.
On to `Cc1cccc(C)c1NC(=O)c1ccc2nc(CCc3ccccc3)oc2c1`, for which the Potency result is “inactive”.
For the compound `CC(=O)N1CCc2c(sc(NC(=O)CSc3ccccc3)c2-c2nc3ccccc3s2)C1`, the Potency result is “inactive”.
Next, `CCCc1cc(N2CCN(c3ccccc3F)CC2)n2cnnc2n1`: “inactive”.
For `CCc1ccccc1N(C)C(=O)C1CCCN(c2ncnc3c2nc2n3CCCCC2)C1` (centres undefined), the Potency entry was “inactive”.
The result for `O=C(Nc1ccc(OC(F)(F)F)cc1)C(NS(=O)(=O)c1cccc2nsnc12)c1ccccc1` (centres undefined) reads “inactive”; that for `CCc1ccc(NC(=O)c2ccc3oc(=O)n(Cc4ccccc4)c3c2)cc1`, “inactive”; that for `COc1ccc(NC(=O)Cn2nc(-c3ccncc3)ccc2=O)cc1Cl`, “inactive”.
Next, `Cc1ccc(Cn2c(SCc3ccc(C(=O)NC4CCCC4)cc3)nc3ccncc32)cc1`: “inactive”; `Cc1cc(C)c(S(=O)(=O)NCCc2sc3nc(-c4ccc(F)cc4)nn3c2C)c(C)c1`: “inactive”; `CCOC(=O)c1cc2c(=O)n3ccccc3nc2n(Cc2ccco2)c1=NC(=O)c1cc(C)cc(C)c1`: “inactive”.
The result for `Cc1cc(SCC(=O)Nc2nsc(-c3ccc(C(C)(C)C)cc3)n2)nc2ccccc12` reads 2690 nM (active); that for `COc1ccc(Cn2c(CO)cnc2SCc2ccc(F)cc2)cc1`, “inactive”.
On to `Cn1cnc(=N)c2[nH]cnc21`, for which the Potency entry was “inactive”.
Regarding `COc1ccc(C2c3c(-c4c(C)cc(C)cc4O)n[nH]c3C(=O)N2Cc2ccco2)cc1` (centres undefined), the Potency result is “inactive”.
Next, `CCn1c(SCc2ccc(F)cc2Cl)nc(=O)c2c(C(=O)OC)cc(C3CC3)nc21`: “inactive”.
Next, `COc1ccc(-c2cccc(NS(=O)(=O)c3cc(C)c(OC)c(C)c3C)c2)nn1`: “inactive”; `Cc1ccc2c(c1)N(C(=O)c1ccc(F)cc1)C(C)(C)CC2(C)c1ccccc1` (centres undefined): “inactive”; `Cc1ccc(C(=O)NCc2ccc3c(c2)CCN3C(=O)c2ccc(C)cc2)cc1`: “inactive”.
Next, `CCCCOc1ccc(C(=O)Nc2ccc3c(c2)CCCN3S(=O)(=O)c2ccc(C)cc2)cc1`: “inactive”.
For the compound `COc1ccccc1C1CC(=O)NC(C)=C1C(=O)OC1CCCCCC1` (centres undefined), the Potency entry is “inactive”.
`Cc1cccc(Cn2c(SCc3ccc(C(=O)N4CCC(C)CC4)cc3)nc3ccncc32)c1`: the Potency result is “inactive”.
The result for `Cc1ccc(CNS(=O)(=O)c2ccc(N3CCCCS3(=O)=O)cc2)cc1` reads “inactive”; that for `COc1ccc(-c2nc(CSCC(=O)N3CCN(c4cc(Cl)ccc4C)CC3)c(C)o2)cc1`, “inactive”.

The values above are taken from PubChem BioAssay AID1508622 (National Center for Advancing Translational Sciences (NCATS), 2021).
